In PubChem BioAssay AID1347383 (Zoeller Lab, School of Medicine, Boston University, 2020):
Calls of active or inactive are those of the source.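 How the source made its calls: active means cell survival after UV exposure 2 SD above solvent-only control wells at 10 µM, confirmed on one or two repeats; inactive means the rest.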

assay: protection of CHO cells from pyrene-fatty acid UV killing, primary screen, phospholipid biosynthesis inhibitor project, ZR-82 cells, Analyticon library, screen 2 (AID 1347383); details: ZR-82 CHO cells, CellTiter Blue, at 10 µM, peroxisome-deficient CHO-K1 variant, with DGAT-1, DGAT-2 and ACAT inhibitors;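 further: survival reflects blocked phospholipid synthesis cutting uptake of the phototoxic fatty acid; compound and fatty acid exposure 3 h then viability read next day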

Row | Structure (SMILES) | outcome
1 | COc1cc(C2CC(=O)c3c(O)cc(O)cc3O2)ccc1O (stereo not given) | inactive
2 | CC(=O)OC1C(=O)C2C3OCC4=C3[C@@](C)(CC[C@@H]4O)CC[C@]2(C)[C@H]1C(C)C (stereo not given in full) | inactive
3 | CC1(C)C=Cc2c(ccc3c2O[C@@H]2COc4cc5c(cc4[C@@]2(O)C3=O)OCO5)O1 | inactive
4 | COc1cc(OC)c2c(c1Cl)OC1(C(=O)C=C(O)C=C1C)C2=O (stereo not given) | inactive
5 | COC1=CC(=O)CC(C)C12Oc1cc(OC)cc(OC)c1C2=O (stereo not given) | inactive
6 | O=C1CC(c2ccc(O)c(O)c2)Oc2cc(O)cc(O)c21 (stereo not given) | inactive
7 | C=C(C)[C@@H]1CC[C@]2(COC(C)=O)CC[C@]3(C)[C@H](CC[C@@H]4[C@@]5(C)CC[C@H](OC(C)=O)C(C)(C)[C@@H]5CC[C@]43C)[C@@H]12 | inactive
8 | CC(C)(O)[C@@H]1Cc2cc3ccc(=O)oc3cc2O1 | inactive
9 | C=C1CCC2[C@@](C)(CO)CCC[C@]2(C)[C@H]1CC/C(C)=C/CO (stereo not given in full) | inactive
10 | COc1cc(O)cc(O)c1C(=O)/C=C/c1ccc(O)cc1 | inactive
11 | CCOC(=O)C1C(=O)C(=O)Nc2ccccc21 (stereo not given) | inactive
12 | C=C1C[C@]23C[C@H]1CC[C@H]2[C@]1(C)CCC[C@@]2(COC(C)=O)C(=O)O[C@H]([C@H]21)[C@@H]3OC(C)=O | active
13 | C=C[C@@]12COC(=O)C(=C)[C@@H]1[C@@H](O)[C@H](C(=C)C(=O)OC)[C@@H](O)C2 | inactive
14 | CCC1C(=O)O[C@]23C=C[C@@H]4C(C(=O)O)=CO[C@H](OC12)[C@@H]43 (stereo not given in full) | inactive
15 | COc1cc(O[C@@H]2O[C@H](CO)[C@@H](O)[C@H](O)[C@H]2O)cc(OC)c1OC | inactive
16 | COc1cc(/C=C/C(=O)O)cc(OC)c1OC | inactive
17 | CCC(C)C(=O)OC1CC(C)C=C2C=CC(C)C(CCC(O)CC(O)CC(=O)O)C21 (stereo not given) | inactive
18 | Cc1cc(O)c2c(c1)C(=O)c1cccc(O)c1C2=O | inactive
19 | Cn1c2c(O)c(O)ccc2c(=O)c2c(O)cc3c(c21)C=CC(C)(C)O3 | inactive
20 | O=C(CCCCc1ccc(O)cc1)CCc1ccc(O)cc1 | inactive

Row | Structure (SMILES) | outcome
21 | CCCCCCCCCCCc1cc(O)cc(O)c1 | inactive
22 | CS/C=C/C(=O)O[C@@H]1CCC2=CC(=O)C(=C(C)C)C[C@]2(C)[C@H]1C | inactive
23 | C=C1CCC2C(C)(C)C(OC(C)=O)CCC2(C)C1COc1ccc2ccc(=O)oc2c1 (stereo not given) | inactive
24 | COC1=CC(=O)CC(C)C12Oc1cc(OC)cc(O)c1C2=O (stereo not given) | inactive
25 | CC[C@H](C)C(=O)O[C@H]1C[C@@H](C)C=C2C=C[C@H](C)[C@H](CC[C@@H]3C[C@@H](O)CC(=O)O3)[C@H]21 | inactive
26 | C=C[C@H]1CN2CC[C@H]1C[C@@H]2C(O)c1ccnc2ccc(OC)cc12 (stereo not given in full) | inactive
27 | CC(=O)/C=C(O)/C=C/c1ccc(O)cc1 | inactive
28 | COc1ccc(-c2coc3cc(O)ccc3c2=O)cc1 | inactive
29 | CCC(C)C1NC(=O)C2CCCN2C1=O (stereo not given) | inactive
30 | COc1c(C)c2c(c(O)c1C/C=C(\C)CC/C=C(\C)CCC(=O)O)C(=O)OC2 | inactive
31 | COc1cc(O)cc2occ(-c3ccc(O)cc3)c(=O)c12 | inactive
32 | CC(C)C(=O)C1(C(C)CC(=O)O)CCC(C)C(=O)C1 (stereo not given) | inactive
33 | O=c1[nH]c2ccccc2c(-c2cccc(O)c2)c1O | inactive
34 | COc1ccc(CC(C)C(C)Cc2ccc3c(c2)OCO3)cc1OC (stereo not given) | inactive
35 | COc1ccc(/C=C/C(=O)O)cc1 | inactive
36 | C=C(C(=O)O)[C@@H]1CC[C@H](C)[C@@H]2CC(=O)C(C)=C2C1 | inactive
37 | CC1=C2C(=O)O[C@@H](c3ccoc3)[C@]2(C)CCC1=O | inactive
38 | O=C1OCC(c2ccccc2)=C1Cc1ccccc1 | inactive
39 | C=C1C[C@H](O)C[C@]2(C)CC[C@@H](C(C)(C)O)CC12 (stereo not given in full) | inactive
40 | CC/C=C/C=C/C1(C)OC(=O)C(C(C)=O)=C1O (stereo not given) | inactive
